Source: PubChem (several laboratories)
Hits are enriched below; roughly 2.4% of the tested compounds scored in any of these assays.
PREPL inhibitor = human PREPL enzyme inhibition; recombinant PREPL, fluorescence polarization activity-based probe; inhibition, % at 5.96 µM; actives 0.68% (n = 320,000); in the data active = inhibition above about 43%;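 also: 0% = enzyme with DMSO and 100% = wells lacking enzyme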
PP5 inh = PP5 (human) phosphatase inhibition | P53041 | purified PP5c, OMFP substrate fluorescence | inhibition, % at 6.7 µM | actives 0.18% (n = 320,000);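 active = inhibition above the campaign's mean inhibition across all tested compounds plus 3 SD, cut at about 9.5% in these data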;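 also: 0% = DMSO only and 100% = 100 µM cantharidin control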
NadD inh = inhibitors of Staphylococcus aureus NadD. purified NadD enzyme, colorimetric absorbance read-out. inhibition, % at 20 µM. actives 0.78% (n = 360,000); in the data active = inhibition above about 26%
Rpn11 block = blocks the human proteasome subunit Rpn11. O00487. human 26S proteasome, Ub4-pepOG fluorescence polarization; 20S core pre-blocked with epoxomicin. inhibition, % at 20 µM. actives 0.59% (n = 360,000). AID 588493;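 active = inhibition at 20 µM, scaled to each plate's controls, above about 33%, limit read from the data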
Target sequence (O00487 whole entry, looked up): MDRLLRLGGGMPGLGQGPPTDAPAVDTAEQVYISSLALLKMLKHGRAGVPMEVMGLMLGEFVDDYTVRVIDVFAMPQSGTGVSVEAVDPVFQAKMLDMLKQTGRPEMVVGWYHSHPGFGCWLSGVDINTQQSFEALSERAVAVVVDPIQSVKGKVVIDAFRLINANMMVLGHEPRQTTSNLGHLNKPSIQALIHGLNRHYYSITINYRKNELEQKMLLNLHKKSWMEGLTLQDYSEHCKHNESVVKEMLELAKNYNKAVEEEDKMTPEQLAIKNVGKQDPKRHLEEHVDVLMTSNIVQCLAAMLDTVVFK
PP1 inh = PP1-alpha (human) inhibition in PP5 counter-screen; inhibition, % at 6.7 µM; AID 2235; purified PP1alpha, OMFP fluorescence; actives 0.9% (n = 320,000); P62136;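 active = inhibition above the mean inhibition of all tested compounds plus 3 SD, computed separately for each screening campaign, cut at about 15% in these data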
Target sequence (P62136 whole entry, looked up): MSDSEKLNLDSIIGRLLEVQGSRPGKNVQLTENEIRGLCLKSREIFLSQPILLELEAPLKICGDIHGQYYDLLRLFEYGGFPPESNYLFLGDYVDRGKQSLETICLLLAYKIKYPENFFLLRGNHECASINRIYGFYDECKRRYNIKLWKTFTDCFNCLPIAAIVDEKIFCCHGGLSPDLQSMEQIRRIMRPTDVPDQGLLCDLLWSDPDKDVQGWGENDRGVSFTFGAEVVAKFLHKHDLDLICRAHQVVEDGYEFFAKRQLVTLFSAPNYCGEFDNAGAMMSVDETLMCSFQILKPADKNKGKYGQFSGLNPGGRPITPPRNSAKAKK
Rpn11 confirm = Rpn11 inhibition confirmation, single concentration; shares compounds with Rpn11 block; purified human 26S proteasome, Ub4-pepOG fluorescence polarization; proteasome pretreated with epoxomicin; inhibition, % at 20 µM; actives 29% (n = 1,900)
MMP-2 inh = counter-screen for RPN11 inhibitors: inhibition of human MMP-2; actives 4% (n = 1,900); shares compounds with Rpn11 block; inhibition, % at 20 µM; recombinant MMP-2, FRET peptide cleavage fluorescence; AID 602330;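 also: human MMP-2 activated beforehand with APMA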
Thrombin FP = thrombin (bovine) inhibition counter-screen. shares compounds with Rpn11 block. bovine thrombin cleavage of Ub4-pepOG, fluorescence polarization. inhibition, % at 20 µM. actives 13% (n = 1,900);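 active = mean inhibition at least 40% at 20 µM, or signal 3 deviations below plate average, so some actives read negative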;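 also: plate controls were thrombin with DMSO for no effect and buffer wells lacking thrombin for full effect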
* = called active by the depositor; . = not tested or not shown; + = active, no number. Rule as the data show it, unless noted: active = inhibition above about 40%; inactive = the rest.

SMILES	PREPL inhibitor	PP5 inh	NadD inh	Rpn11 block	PP1 inh	Rpn11 confirm	MMP-2 inh	Thrombin FP
CC1=CN2C(=N)/C(=C/c3ccc(Sc4ccc(C)cc4)o3)C(=O)N=C2S1	15.8	1.3	10.8	47.7*	4.8	34.4	-15.0	11.7
COCCCn1c(=NC(=O)c2ccccc2)c(C#N)cc2c(=O)n3cccc(C)c3nc21	12.9	0.5	6.6	-109.2	14.2	.	.	.
c1ccc2c(c1)CCN(c1nc(CN3CCOCC3)nc3sc4c(c13)CCCC4)C2	26.0	4.0	14.1	17.9	9.0	.	.	.
CC1=NN(c2nc(N)nc(/C(C#N)=C/c3ccc([N+](=O)[O-])o3)n2)C(C)(C)C1	.	.	13.1	78.8*	.	4.1	12.0	14.9
Cc1ccc(S(=O)(=O)Nc2ncccn2)cc1	-1.4	-0.1	-1.6	6.7	-0.5	.	.	.
Cn1c(=O)c(C(=O)COC(=O)c2cc(C3CC3)nc3ccccc23)c(N)n(Cc2ccccc2)c1=O	-17.2	5.4	.	.	13.6	.	.	.
CCOc1cc(/C=C2\SC(=S)N(NC(=O)c3cccnc3)C2=O)ccc1O	-139.9	1.2	-1.8	78.3*	4.1	83.3*	-0.8	62.0*
CCCCNc1ccc(C(CC(N)=O)NC(=O)Cc2ccc(Br)cc2)cc1[N+](=O)[O-] (stereo not drawn)	-9.5	1.1	0.8	35.0	6.0	.	.	.
Cc1ccc(N=Nc2c(O)[nH]c(=O)[nH]c2=O)cc1S(=O)(=O)Nc1ccc(Br)cc1	30.0	.	18.4	49.5*	.	107.7*	-10.7	71.6*
Cc1cc(NS(=O)(=O)c2ccc(Nc3nc(-c4sc(N)nc4C)cs3)cc2)no1	24.9	1.9	36.8*	55.4*	8.9	23.9	28.4	-11.0
COc1ccc(/C=C/C(=O)NC(=S)NNC(=O)c2ccco2)cc1	23.4	2.2	5.1	5.4	8.3	.	.	.
CCOC(=O)C(=O)NCc1ccc(/C=C2/N=C(C)C(C(=O)OCC)=C2O)o1	10.6	2.5	-0.9	-10.0	-2.4	.	.	.
CCc1nc2oc3cc(OC)ccc3c(=O)c2c(=O)n1Cc1ccco1	-0.6	1.0	3.6	+	1.1	-7.9	6.1	18.8
O=C(NCCCN1CCOCC1)c1cc2c(=O)[nH]c3ccccc3c2s1	-0.5	3.4	-3.1	57.6*	9.0	-4.9	-21.9	-7.9
CN(C)CCCNc1ccc(-c2n[nH]c(=O)c3ccccc23)cc1[N+](=O)[O-]	39.0	-0.5	14.4	56.1*	-4.1	7.8	-11.1	-15.9
CCCn1c(SCc2nc3sc(C)c(C)c3c(=O)[nH]2)nc2ccccc2c1=O	-4.1	0.5	3.2	40.8*	1.6	30.4	4.2	20.2
O=C(NCc1ccc(F)cc1)c1cccc2c1C(=O)c1ccc(N3CCOCC3)cc1S2(=O)=O	17.9	2.8	3.4	44.6*	-3.6	54.0*	-10.7	29.6
CC(C)N1CCc2c(sc(NC(=O)c3cc4cc([N+](=O)[O-])ccc4s3)c2C(N)=O)C1	.	.	11.7	66.2*	.	22.2	14.7	-10.8
COc1ccc(N2C(=O)CCC(C(=O)Nc3cccc(C)n3)C2c2ccc(OC)c(OC)c2)cc1 (stereo not drawn)	-1.0	1.4	2.4	+	-4.7	-11.4	-36.2	-7.6
COc1cc(CNC(=O)c2cc(-c3cc(F)ccc3OCC3CCCO3)n[nH]2)cc(OC)c1 (stereo not drawn)	.	.	-2.6	5.3	.	.	.	.
O=C(N/N=C/c1sc(N2CCOCC2)nc1-c1ccccc1)c1ccccc1O	15.8	1.9	9.6	57.8*	2.5	11.9	-34.1	-7.5
COc1ccc(-n2nc3c(N4CCC(C(=O)NCc5ccccc5C)CC4)nnc(C)c3c2C)cc1	39.3	2.1	4.6	74.0*	9.3	33.9	-330.6	17.2
COc1cc(CNC[C@H]2O[C@@H](n3ccc(N)nc3=O)[C@H](O)[C@@H]2O)ccc1OCc1ccc(C)cc1	.	.	4.8	-0.6	.	.	.	.
CCN(CC)S(=O)(=O)c1cccc(NC(=O)COc2ccc(F)cc2Br)c1	11.1	5.2	-11.0	45.8*	-2.2	0.7	26.2	-3.3
Cc1cc(C)c2c(=O)[nH]c(=O)n(Cc3ccccc3)c2n1	-16.0	0.9	-2.3	79.6*	-5.0	94.8*	29.5	49.9*
SMILES	PREPL inhibitor	PP5 inh	NadD inh	Rpn11 block	PP1 inh	Rpn11 confirm	MMP-2 inh	Thrombin FP
C=CCNC(=O)c1cccc2c1C(=O)c1ccc(N3CCOCC3)cc1S2(=O)=O	10.1	.	-1.6	49.2*	.	29.8	-20.7	12.8
COc1ccc(NC(=O)CN(C)S(=O)(=O)c2ccc(Cl)cc2)c([N+](=O)[O-])c1	-1.6	0.6	-7.0	38.8*	-0.7	34.1	-16.5	-3.0
O=S(=O)(O)c1ccc(N2N=C(c3ccccc3)CC2c2ccccc2)cc1 (stereo not drawn)	-1.2	3.7	19.2	-3.4	1.0	.	.	.
CSc1nc(N)nc(SCC(=O)CC(=O)OC(C)C)c1C#N	7.5	3.2	1.4	77.9*	0.6	-3.4	-21.6	-16.6
CCOC(=O)CNC(=S)N(Cc1ccc(C)cc1)Cc1ccc(C)o1	-13.3	2.2	-0.6	-3.9	0.4	.	.	.
CCOC(=O)C1=CCN(S(=O)(=O)c2ccccc2)C1c1ccccc1 (stereo not drawn)	.	.	-3.2	-2.0	.	.	.	.
O=C(CCC(=O)Nc1ccccc1Cl)NNC(=O)c1ccco1	2.5	1.9	1.0	48.0*	-0.9	-4.4	1.4	-12.8
Cc1ccc(C(=O)C2=C(O)C(=O)N(Cc3cccnc3)C2c2ccc(N(C)C)cc2)o1 (stereo not drawn)	-2.5	-1.1	0.6	5.9	3.6	.	.	.
Cc1cc(NS(=O)(=O)c2ccc(Nc3nc(-c4ccc(O)cc4)cs3)cc2)no1	13.8	4.0	3.4	-1.5	-1.1	.	.	.
CCOc1ccccc1CNC(=O)C1CCCN(c2nnc(C)c3c(C)n(-c4ccccc4)nc23)C1 (stereo not drawn)	12.5	0.8	3.0	41.2*	5.2	24.7	-28.8	1.9
COC(=O)Cc1ccc(NC(=O)c2ccc(Br)o2)cc1	21.5	2.9	1.6	3.6	-2.9	.	.	.
CC1CC(NC(=O)c2c(O)nc3ccccn3c2=O)CC(C)(C)C1 (stereo not drawn)	.	.	-0.8	-5.1	.	.	.	.
COc1ccccc1Cc1c(-c2ccc(C)cc2)nc2ccc(Cl)cn12	.	.	10.5	13.4	.	.	.	.
CCc1ccc(S(=O)(=O)/N=C2\C=C(NS(=O)(=O)c3ccccc3)C(=O)c3ccccc32)cc1	.	.	27.2	3.8	.	.	.	.
CCCC(C)Sc1nc2c([nH]1)c(=S)n(C)c(=O)n2C (stereo not drawn)	.	.	-1.0	-2.8	.	.	.	.
Cc1nn(-c2ccccc2)c(Cl)c1/C=C1\SC(=S)NC1=O	-4.0	2.6	7.8	48.3*	8.9	-7.5	14.3	-7.0
CC[n+]1c(/C=C(\C)SC)sc2ccccc21	13.8	2.4	-3.4	6.6	2.1	.	.	.
O=C(CCN1CCN(Cc2ccccc2)CC1)NNC(=O)Nc1cccc(C(F)(F)F)c1	-2.5	0.2	-5.4	2.1	-0.3	.	.	.
CCOC(=O)c1ccc(-c2ccc3oc(-c4ccsc4)cc(=O)c3c2)cc1F	-9.4	.	-5.0	43.4*	.	-7.6	-20.6	-11.4
CC(C)CCNC(=O)NC(=O)COC(=O)CNC(=O)C1CCCCC1	2.8	-1.3	-1.5	-2.4	-1.8	.	.	.
